pAkt inh = HTS Assay for Inhibitors of Akt Phophorylation: Primary Screen | 0.32% of 360,000 active | activity change, % for hits at 50 µM | Neuro2A IGF-stimulated pAkt S473 HTRF, 20 min; hits give low values | AID 651550, 2012; in the data active = activity change below about -80%; inconclusive = mostly about -51% to -80%; also: % is scaled to controls: 0 for no effect and ±100 for the full control effect
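Neuro2A cells (4,500/well, DMEM with 0.5% FBS) were treated with compound at a single 50 µM final concentration, stimulated with 6 nM IGF for 20 min at 37 °C, and lysed. Phospho-Akt Ser473 was read by HTRF as 665/615 ratio ×10^4.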
gsp antagonist = qHTS for Antagonists of gsp, the Etiologic Mutation Responsible for Fibrous Dysplasia/McCune-Albright Syndrome: qHTS | gsp-mutant cells, cAMP HTRF, 30 min | AID 624288, 2012 | Potency, µM (highest dose often 76.9 µM), inactives show top-dose activity change, negative = inhibition, most hits filed as inhibitors | 0.4% of 340,000 active; calls by dose curve; cell line not stated here;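 also: intracellular cAMP measured with PDE inhibitor Ro 20-1724 present during compound exposure; potency is read from the fitted curve at half-maximal effect; % is scaled to controls: 0 for no effect and ±100 for the full control effect; nearly all actives have a fitted effect of over 65% in size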
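HTRF cAMP read-out (cAMP-d2 plus anti-cAMP antibody-K in lysis buffer, 30 min RT). Before lysis, cells are exposed to compounds with […] for 30 min at 37C in DPBS containing Ca/Mg, BSA and Tween 20.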
gsp ag = qHTS for Agonist of gsp, the Etiologic Mutation Responsible for Fibrous Dysplasia/McCune-Albright Syndrome: qHTS; Potency, µM (titrated, usually from 76.9 µM), for inactives: at the top dose activation (cAMP increase), hits mostly activators; gsp mutant cells, cAMP HTRF, 30 min; 0.13% of 340,000 active; active = well fitted activation curve with a large enough effect; inconclusive = small, poorly fitted or top-dose-only effect, or another doubt; inactive = no such curve, though single readings can be large or run the other way; cell line not stated here;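 also: phosphodiesterase inhibitor Ro 20-1724 added with compounds to block cAMP breakdown; potency is read from the fitted curve at half-maximal effect; nearly all actives have a fitted effect of over 60% in size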
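Cells in DMEM/10% FBS with G418 were pretreated with compounds in DMSO plus […] (300 uM stock) for 30 min at 37C. cAMP was measured by HTRF (cAMP-d2 plus anti-cAMP antibody-K) after 30 min at room temperature.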
KCNH2 3.1 inh = qHTS for Inhibitors of KCHN2 3.1: Mutant qHTS; AID 720553, 2013; activity change, % (tested at about 1.8 µM); 0.95% of 340,000 active; Potassium voltage-gated channel subfamily H member 2, brain isoform KCNH2 3.1 (human); U2OS KCNH2 3.1, thallium flux FluxOr; hits give low values;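 active = maximum activity change below -70%; inconclusive = maximum activity change from -70% to -50%; inactive = maximum activity change above -50%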;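 also: thallium influx rate constant from kinetic fluorescence after stimulation buffer; % is scaled to controls: 0 for no effect and ±100 for the full control effect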
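FluxOr-based Tl+ influx in U2OS cells transduced with KCNH2 3.1 virus; rate constants normalized to DMSO controls.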
KCNH2 WT inh = qHTS for Inhibitors of KCHN2 3.1: Wildtype qHTS; Voltage-gated inwardly rectifying potassium channel KCNH2 (Homo sapiens), Q12809; U2OS, BacMam KCNH2, thallium flux FluxOr; hits give low values; activity change, % at 1.84 µM; 0.37% of 340,000 active;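 active = maximum activity change below -70%; inconclusive = maximum activity change between -70% and -50%; inactive = maximum activity change above -50%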; also: % is scaled to controls: 0 for no effect and ±100 for the full control effect
Target sequence (Q12809 whole entry, looked up): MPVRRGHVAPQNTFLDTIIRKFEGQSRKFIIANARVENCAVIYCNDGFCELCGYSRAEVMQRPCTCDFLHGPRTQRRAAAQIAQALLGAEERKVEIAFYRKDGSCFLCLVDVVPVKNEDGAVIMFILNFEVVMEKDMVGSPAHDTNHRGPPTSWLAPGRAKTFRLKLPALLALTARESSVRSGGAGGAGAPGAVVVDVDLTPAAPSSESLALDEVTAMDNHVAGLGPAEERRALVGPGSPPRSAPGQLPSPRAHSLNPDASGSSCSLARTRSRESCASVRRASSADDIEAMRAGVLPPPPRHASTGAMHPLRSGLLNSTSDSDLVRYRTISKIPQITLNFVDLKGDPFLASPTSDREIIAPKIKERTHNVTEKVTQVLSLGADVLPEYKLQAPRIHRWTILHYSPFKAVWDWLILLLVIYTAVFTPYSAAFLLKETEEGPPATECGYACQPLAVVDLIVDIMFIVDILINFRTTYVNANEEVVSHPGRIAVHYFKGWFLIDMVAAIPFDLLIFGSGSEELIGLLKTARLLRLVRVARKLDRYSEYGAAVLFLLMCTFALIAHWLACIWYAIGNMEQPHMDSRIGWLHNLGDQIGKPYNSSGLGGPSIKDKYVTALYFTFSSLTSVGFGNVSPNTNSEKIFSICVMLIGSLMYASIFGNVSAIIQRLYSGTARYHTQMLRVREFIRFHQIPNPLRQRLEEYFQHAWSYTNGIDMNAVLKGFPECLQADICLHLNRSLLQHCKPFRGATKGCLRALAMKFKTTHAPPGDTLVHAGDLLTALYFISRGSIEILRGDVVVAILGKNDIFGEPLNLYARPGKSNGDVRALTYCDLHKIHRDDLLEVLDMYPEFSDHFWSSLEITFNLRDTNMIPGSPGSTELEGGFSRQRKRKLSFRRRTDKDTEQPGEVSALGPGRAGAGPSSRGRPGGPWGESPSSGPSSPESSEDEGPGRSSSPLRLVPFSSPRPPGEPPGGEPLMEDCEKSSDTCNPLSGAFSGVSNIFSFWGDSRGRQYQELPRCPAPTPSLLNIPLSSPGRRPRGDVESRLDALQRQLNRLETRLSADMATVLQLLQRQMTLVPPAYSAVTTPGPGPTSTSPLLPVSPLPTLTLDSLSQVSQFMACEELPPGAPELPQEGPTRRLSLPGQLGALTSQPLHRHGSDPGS
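U2OS cells were transduced with wild-type KCNH2 virus (2.03 x 10^8 / mL) for 4 h at room temperature, then cultured overnight at 37 C. Thallium flux was read with FluxOr dye. Rate constants were normalized to DMSO controls.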
Glioma ERSR ind = qHTS for Inducers of the Endoplasmic Reticulum Stress Response (ERSR) in Human Glioma: qHTS; 0.02% of 420,000 active; Potency, µM, for the others: top-dose activation, usual class: activators; AID 602332, 2012; U87-MG GRP78 promoter luciferase reporter, 16 h; active = well fitted activation curve with a large enough effect; inconclusive = small, poorly fitted or top-dose-only effect; inactive = no such curve, though single readings can be large or run the other way; also: potency is read from the fitted curve at half-maximal effect; series mostly up to about 76 µM; % of control where 0% means no effect; nearly all actives have a fitted effect of over 35% in size
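Stably transfected U87-MG glioma cells carrying a GRP78-based luciferase sensor; 16 h compound incubation. Luminescence end-point read 10 min after Bright-Glo addition at room temperature.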
An asterisk follows results filed as active; i = inactive; ? = inconclusive; nt = not tested or not shown; [ ] = dose if it differs, or a comment. Most compounds without a hit are left out; they make up all but 1.6% or so of the library.

SMILES | pAkt inh | gsp antagonist | gsp ag | KCNH2 3.1 inh | KCNH2 WT inh | Glioma ERSR ind
COc1cccc(CN2CCC(n3cc(C(=O)N4CCCCC4)nn3)CC2)c1OC | nt | nt | nt | nt | nt | -0.8%
O=C(N[C@@H]1c2ccccc2C2(CCN(Cc3c(O)ccc4ccccc34)CC2)[C@H]1O)c1ccccc1 | nt | nt | nt | nt | nt | -0.9%
CN(c1ccc(OCC(=O)N2CCCC2)cc1)S(=O)(=O)c1ccc(Cl)cc1 | i | -14.4% | -0.9% | 10.9 | -132.9* | -3.7%
N#Cc1c(N)nc(SCC(=O)C23CC4CC(CC(C4)C2)C3)c(C#N)c1-c1ccc(Cl)cc1 | -82.2%* | 29.3% | ? | -40.7 | 2.4 | -5.4%
COc1cccc(CCNc2ncnc3sc(C(=O)N4CCN(C)CC4)c(C)c23)c1 | nt | nt | nt | nt | nt | -6.3%
COc1ccc(-c2noc(CCC(=O)NCCCN3CCN(c4ccc(F)cc4)CC3)n2)cc1 | i | -0.7% | -24.6% | 3.2 | 39.8 | -5.3%
CC(C)c1c(C(=O)N(C)C2CCN(C)CC2)cnn1-c1nccc(-c2ccco2)n1 | nt | nt | nt | nt | nt | 1.1%
CC1(C)Cc2c(sc3nnn(Cc4ccc(Cl)cc4)c(=O)c23)CO1 | i | -21.0% | 5.7% | -4.2 | -3.1 | 0.1%
CO[C@H]1[C@H](NC(=O)c2ccco2)c2ccccc2C12CCN(Cc1cnc(N(C)C)s1)CC2 | nt | nt | nt | nt | nt | -4.5%
COc1ccc(NC(=O)CN2CCc3ccccc3C2)c(OC)c1 | i | -0.7% | -14.1% | 0.3 | -246.6* | 4.6%
COc1ccccc1-c1ccnc(-n2ncc(C(=O)NCc3cccnc3)c2C)n1 | nt | nt | nt | nt | nt | 0.7%
CCN1C(=O)[C@H]2[C@H]3[C@H](O)[C@H](O)C/C(=N/NC(=O)OCc4ccccc4)[C@H]3CC[C@@H]2C1=O | nt | nt | nt | nt | nt | 0.9%
O=C(NC1CC2CCC(C1)N2Cc1ccccc1)c1cccc(F)c1 (stereo not given) | i | 3.2% | 20.6% | -1.5 | 20.9 | -3.1%
COC(=O)c1ccccc1NC(=O)CSc1nccn1C | -98.6%* | 9.4% | ? | 13.4 | -1.8 | 4.5%
c1ccc(Cn2c(CNc3nc4ccccc4n3CCN3CCOCC3)nc3ccccc32)cc1 | nt | 2.8% | -1.4% | -85.2* | 9.6 | -3.2%
COc1cc2c(c(OC)c1OC)-c1c(cc(OC)c(OC)c1OC)CC(C)C(C)C2 (stereo not given) | nt | nt | nt | nt | nt | -6.8%
CSC1=NSC2=NC(=O)/C(=C\c3cccs3)C(=N)N12 | i | 35.5µM* | 3.1% | 6.7 | 6.1 | -2.8%
CC(=O)Nc1ccc(OCC(O)Cn2cccn2)cc1 (stereo not given) | i | 5.7% | -17.5% | -200.9* | -1.1 | -4.4%
c1ccc2c(c1)nc(NCc1ccc3c(c1)OCO3)n2CCN1CCOCC1 | i | -18.9% | 6.6% | -30.8 | 7.2 | -3.4%
O=C(CNc1cccc2ccccc12)N/N=C/c1ccc([N+](=O)[O-])cc1 | i | -12.2% | -3.7% | nt | -18.6 | -4.0%
COc1ccc(C(CCNCc2ccc(N(C)C)cc2)c2ccccc2OC)cc1 (stereo not given) | i | 8.7% | -1.5%[15.4 µM] | -5.3 | -99.0* | -1.7%
Cc1ccc(S(=O)(=O)Nc2nc3ccccc3nc2Nc2cccc(S(=O)(=O)N3CCCC3)c2)cc1 | i | 31.6µM* | ? | -0.2 | 22.9 | 1.8%
CCOc1ccc(S(=O)(=O)N(C)c2ccc(OCC(=O)N3CCOCC3)cc2)cc1 | i | -2.9% | 13.7% | 2.7 | 0.1 | -2.0%
COC(=O)c1ccc(OS(=O)(=O)N(C)C)cc1 | i | 13.0% | -3.9% | -11.1 | -226.5* | -2.5%
CC(Sc1nnc(C(F)(F)F)n1C)C(=O)Nc1ccc(N2CCOCC2)cc1 (stereo not given) | i | -0.9% | 3.5% | -185.6* | -140.1* | 0.0%
SMILES | pAkt inh | gsp antagonist | gsp ag | KCNH2 3.1 inh | KCNH2 WT inh | Glioma ERSR ind
CN(Cc1cn(C)nc1-c1ccc(Oc2ccccc2)cc1)Cc1cnc2ccccn12 | i | 39.8µM* | ? | -31.5 | 1.8 | -2.8%
Cc1cc(C)cc(NC(=O)NNC(=O)c2cc3occc3[nH]2)c1 | i | -3.2% | 6.9% | -8.5 | -46.5 | -2.6%
C1=C(c2ccc3c(c2)CN(Cc2cccn2-c2ncccn2)CCO3)Cc2ccccc21 | nt | nt | nt | nt | nt | 1.2%
Cc1cccc(Cc2c(C)nc3c(C(=O)N4CCN(Cc5ccc6c(c5)OCO6)CC4)cnn3c2C)c1 | -83.4%* | -9.9% | 2.0% | -3.0 | 13.9 | -2.0%
CNC(=O)c1c[nH]n2c(=O)c(Cc3ccccc3F)c(C)nc12 | i | 11.2µM* | 14.6% | 4.6 | -3.0 | 2.3%
Cc1cc(C)nc(NC2=NCC(=O)N2c2ccc(F)c(Cl)c2)n1 | i | -2.3% | 10.4% | 0.0 | -5.9 | -7.1%
COc1ccc(CNC(=O)c2cnn(-c3nccc(-c4ccco4)n3)c2C)cc1OC | nt | nt | nt | nt | nt | 2.5%
COc1ccc(-c2cccc3c2OC(CNC(=O)c2ccc4c(c2)OCO4)C3)nn1 (stereo not given) | nt | nt | nt | nt | nt | 2.1%
Cc1oc(-c2cccc(Cl)c2)nc1CN1CCC(C(=O)N2CCN(c3ccccc3F)CC2)CC1 | i | 3.1% | -85.8% | -91.2* | -3.4 | -2.8%
CC(C)(C)n1cnc2cc(NCc3ccc(Br)cc3)ccc21 | i | -6.1% | -53.9% | -95.7* | 23.0 | 4.3%
NCCCNCCCCNC(=O)C(O)NC(=O)CCCCCCN=C(N)N (stereo not given) | nt | nt | nt | nt | nt | -4.6%
Cc1cc(CNC(=O)c2cnn(-c3ncc4c(n3)-c3ccccc3CC4)c2C2CC2)on1 | nt | nt | nt | nt | nt | 9.4%
O=C(NCCO)c1cn(C2CCN(Cc3c(F)cccc3Cl)CC2)nn1 | nt | nt | nt | nt | nt | -2.7%
COc1cc(=O)n2c(c1C(=O)N(C)Cc1nccs1)CCN(Cc1ccc(F)c(F)c1)CC2 | nt | nt | nt | nt | nt | -1.7%
COc1cc(=O)n2c(c1C(=O)NC(C)c1ccco1)CCN(Cc1ccccc1C(F)(F)F)CC2 (stereo not given) | nt | nt | nt | nt | nt | -3.1%
Cc1ccc2cc(C(=O)O)c(C)nc2c1 | i | -1.4% | 9.8% | -87.9* | 4.7 | -3.0%

High-throughput results from PubChem.
